# In PubChem BioAssay (EPA / NIEHS):
# The source made the active and inactive calls. How the source made its calls: active means hit-call score of the fitted dose curve at least 0.9, where 1 is the maximum; inactive means score below 0.9.
# Experiment: ATG_Sox_CIS: Attagene CIS-FACTORIAL HepG2 Assay for human SRY-box transcription factor (SOX) (AID 2282960)
# Settings: HepG2 Attagene cis-factorial SOX reporter, mRNA; actives raise or lower the signal
# Procedure: ATG_CIS is a cell-based, multiplexed-readout assay that uses HepG2, a human liver cell line, with measurements taken at 24 hours after chemical dosing in a 24-well plate.ATG_Sox_CIS is one of 52 assay component(s) measured or calculated from the ATG_CIS assay. It is designed to make measurements of mRNA induction, a form of inducible reporter, as detected with fluorescence intensity signals by Reverse transcription polymerase chain reaction (RT-PCR) and Capillary electrophoresis technology.Data from the assay component ATG_Sox_CIS was analyzed into 1 assay endpoint. This assay endpoint, ATG_Sox_CIS, was analyzed with bidirectional fitting relative to DMSO as the negative control and baseline of activity. Using a type of inducible reporter, measures of mRNA for gain or loss-of-signal activity can be used to understand the reporter gene at the transcription factor-level as they relate to the gene SOX1. Furthermore, this assay endpoint can be referred to as a primary readout, because this assay has produced multiple assay endpoints where this one serves a reporter gene function. To generalize the intended target to other relatable targets, this assay endpoint is annotated to the dna binding intended target family, where the subfamily is HMG box protein.
# Human liver HepG2 cells are transiently transfected with multiple reporter transcription units (MRTUs) in 6-well plates using FuGene 6 reagent (Roche; 3 ml FuGene/1 mg DNA). The MRTU constructs are regulated by a cis-regulating element (promoter). […] A major difference between the CIS and TRANS system is that in CIS activities of endogenous TFs are measured, whereas the TRANS assay evaluates changes in activities of exogenous, chimeric NR-Gal4 proteins. […] At the end of 24 hour incubation, total RNA was isolated using TriZol reagent (Invitrogen). The isolated RNA is then reverse-transcribed using oligo(dT) primer and Mo-MLV reverse transcriptase (Invitrogen) with DNAse I (Ambion) treatment for 30 min. The one-tenth of the produced cDNA was amplified by PCR using Taq DNA polymerase (Invitrogen) and two reporter sequence-specific primers. The PCR products were fluorescently labeled by primer extension with 6-arboxyfluorescein (6-FAM) 5'-labeled reporter sequence-specific primer (2 min at 95 C, 20 s at 68 C and 10 min at 72 C) and these products were digested with 5U of HpaI (New England Biolabs) for 2h at 37 C. The fragments were purified using Qiaquick PCR columns (Qiagen), analyzed on an ABI 3130xL genetic analyzer (Applied Biosystems) with peak positions identified by using a set of X-rhodamine (ROX)-labeled MapMarker1000 molecular weight standards (BioVentures). The raw capillary electrophoresis data was processed using Attagraph software (Attagene).
SMILES,outcome,AC50
C[Si](C)(CCCN)O[Si](C)(C)CCCN,inactive,
CC(C)=CCCC(C)C=O (stereo not given),inactive,
O=S(=O)(O)c1ccccc1C=Cc1ccc(-c2ccc(C=Cc3ccccc3S(=O)(=O)O)cc2)cc1,inactive,
C=CC(=O)OCCOC1C2CCC1C1CC=CC12 (stereo not given),inactive,
O=C(Nc1cccc(C(F)(F)F)c1)c1cc(Br)cc(Br)c1O,,79.3 µM (active)
CC1(C)[C@H]2CC[C@]1(C)C(=O)C2,inactive,
c1cc(N(CC2CO2)CC2CO2)ccc1OCC1CO1 (stereo not given),,58.5 µM (active)
c1ccc2c(c1)ccc1ncccc12,inactive,
COC(=O)c1cc(Cl)ccc1[N+](=O)[O-],inactive,
Nc1ccc(Cl)cc1Cl,inactive,
CC(C)(C)c1ccc(OC(=O)c2ccccc2O)cc1,inactive,
O=C1CCCCCN1SSN1CCCCCC1=O,,183 µM (active)
O=[N+]([O-])c1ccc(CO)cc1,inactive,
COC(=O)c1c(C)cc(O)c(C)c1O,inactive,
C=CC(=O)OCC(Br)CBr (stereo not given),inactive,
[Cl][Bi]([Cl])([c]1ccccc1)([c]1ccccc1)[c]1ccccc1,,5.6 µM (active)
Cc1ccc(N/N=c2\c(=O)cc/c(=N/Nc3ccc(S(=O)(=O)O)cc3)c2=O)c(C)c1,inactive,
Cc1ccc([N+](=O)[O-])cc1S(=O)(=O)O,,180 µM (active)
CCCCCCCOC(=O)CCC,inactive,
CCCCCCCCCCCSCC(=O)O,inactive,

SMILES,outcome,AC50
OCCNCc1ccccc1,inactive,
Cc1cnc(NC(=O)C2=C(O)c3ccccc3S(=O)(=O)N2C)s1,inactive,
Cc1cccc(OCCOc2cccc(C)c2)c1,inactive,
NC(=O)C1CO1 (stereo not given),inactive,
C=CCOCC(O)CCl (stereo not given),inactive,
CCCCCCCCCCCCCCCC[n+]1ccccc1,inactive,
C=CC(C)(CCC=C(C)C)OC(=O)C(C)C (stereo not given),inactive,
O=[N+]([O-])C1(Br)COCOC1,,51.9 µM (active)
CC(=O)Nc1nnc(S(N)(=O)=O)s1,inactive,
CC=C1CC2C=CC1C2 (stereo not given),inactive,
COC(=O)C1=C(C)NC(C)=C(C(=O)OCC(C)C)C1c1ccccc1[N+](=O)[O-] (stereo not given),inactive,
CC=CCO,inactive,
Cc1ccc(N)c([N+](=O)[O-])c1,inactive,
CCC(CO)CO,inactive,
O=C1c2cccc(O)c2C(=O)c2c(O)cc(CO)cc21,inactive,
Cc1ccc(C(C)(C)C)cc1,inactive,
CO[Si](OC)(OC)c1ccccc1,inactive,
CCCCC/C=C\CCC=O,inactive,
CC(=O)NS(=O)(=O)c1ccc(N)cc1,inactive,
Cc1cc(C)c(C)cc1C,inactive,
